Unmarked numbers belong to inactive results. The rule behind the calls is not given here.
System: HIV-1 nucleocapsid protein NCp7 (binding to TG oligonucleotide)
Test: HIV Nucleocapsid (AID 346);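 note: potency is for inhibitors that block NC binding and lower polarization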
Conditions: HIV-1 NC / fluorescein-TGTGTGTG probe, fluorescence polarization
Summary of the method: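 Inhibition of nucleocapsid binding to single-stranded 5'-TGTGTGTG probe (10 nM) was measured by fluorescence polarization after 1 hr at room temperature with 100 nM protein under high-salt, zinc-containing, reducing conditions.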
Potency is the fitted concentration of half-maximal effect.

Row | SMILES | Potency [µM]
1 | COc1ccc(Oc2ncc3nc(C)c(=O)n(C)c3n2)cc1 | > 20
2 | CN(C)c1ncc2nc(-c3cccs3)c(=O)n(-c3ccccc3)c2n1 | > 4
3 | COc1ccccc1CNc1cc(-c2ccoc2)ncn1 | > 20
4 | O=C(c1cc(C(F)(F)F)cc(C(F)(F)F)c1)N1CCC2(CC1)CN(c1ccccc1)C2 | > 20
5 | CCNc1ncc2nc(C)c(=O)n(CCOC)c2n1 | > 20
6 | c1cncc(CNc2ncncc2-c2ccc3c(c2)OCO3)c1 | > 20
7 | COc1ccccc1-c1nc(Nc2ccncc2)c2ccccc2n1 | > 20
8 | COc1ccc(C(=O)N2CCC[C@@]3(CCN(Cc4ccccc4)C3)C2)cc1 | > 20
9 | O=C(c1ccncc1)N1CCC2(CC1)CN(c1cccc(-c3ccccc3)c1)C2 | > 20
10 | COc1ccccc1-c1nccc(-n2ccnc2)n1 | > 20
11 | Cn1c(=O)c(-c2ccc(F)cc2)nc2cncnc21 | > 20
12 | O=c1c(-c2ccc(Cl)cc2)nc2cnc(N3CCNCC3)nc2n1Cc1ccc(F)cc1 | > 20
13 | Cc1nc2cnc(Oc3cccc(Cl)c3)nc2n(C2CC2)c1=O | > 20
14 | Cn1cccc1C(=O)N1CCC2(CCN(Cc3nccs3)CC2)CC1 | > 20
15 | O=C(c1cccc(F)c1)N1CCC[C@@]2(CCN(c3ccncc3)C2)C1 | > 20
16 | FC(F)(F)c1ccccc1-c1nc(NCc2cccs2)c2ccccc2n1 | > 20
17 | CNc1ncnc2ccc(-c3cccc(NS(C)(=O)=O)c3)cc12 | > 20
18 | N#CCCn1c(=O)c(-c2ccc(F)cc2)nc2cnc(OCc3ccccc3)nc21 | > 20
19 | Cc1noc(C)c1C(=O)N1CCC[C@@]2(CCN(c3ccccn3)C2)C1 | > 20
20 | O=c1c(CCc2ccccc2)nc2cncnc2n1C1CC1 | > 20

Row | SMILES | Potency [µM]
21 | CCNc1ncc2nc(-c3ccc(F)cc3)c(=O)n(C[C@H]3CCCO3)c2n1 | > 20
22 | COC(=O)N1CCC[C@@]2(CCN(C(=O)Nc3ccccc3)C2)C1 | > 20
23 | O=C(c1cc(C(F)(F)F)cc(C(F)(F)F)c1)N1CCC2(CCCN(Cc3ccncc3)C2)CC1 | > 20
24 | Cc1ccccc1-c1nc(N(C)C)c2ccccc2n1 | > 20
25 | O=C(c1cccc(F)c1)N1CCC[C@@]2(CCN(Cc3ccccc3)C2)C1 | > 20
26 | COc1ccccc1-c1nc(NCCN2CCOCC2)c2ccccc2n1 | > 20
27 | Cc1noc(C)c1-c1nc(N(C)C)c2ccccc2n1 | > 20
28 | COc1ncc2nc(-c3ccc(Cl)cc3)c(=O)n(Cc3cccs3)c2n1 | > 20
29 | Cc1nc2cnc(N3CCN(C)CC3)nc2n(CCc2ccccc2)c1=O | > 20
30 | CN(C)c1ncc2nc(-c3ccc(F)cc3)c(=O)n(-c3ccccc3)c2n1 | > 20
31 | COc1cccc(Cn2c(=O)c(C)nc3cnc(Nc4ccccc4)nc32)c1 | > 4
32 | O=C(Nc1ccccc1)N1CCC2(CC1)CCN(C(=O)c1csnn1)CC2 | > 20
33 | COc1ccc(NC(=O)N2CC3(CCN(C(=O)c4cnccn4)CC3)C2)cc1 | > 20
34 | CN(C)c1ncc2nc(-c3ccc(Cl)cc3)c(=O)n(Cc3ccc(F)cc3)c2n1 | > 4
35 | COCCn1c(=O)c(-c2ccc(Cl)cc2)nc2cnc(N3CCOCC3)nc21 | > 20
36 | N#Cc1ccc(CN2CCCC3(CCNCC3)C2)cc1 | > 20
37 | CC(C)CN1CCC2(CC1)CCN(C(=O)c1ccncc1)CC2 | > 20
38 | CS(=O)(=O)Nc1cccc(-c2cncnc2Nc2ccccc2)c1 | > 20
39 | COc1cccc(-c2ccc3ncnc(NCc4cnc(C)cn4)c3c2)c1 | > 20
40 | Cc1cccc(CNc2ccnc(-c3cccc(C#N)c3)n2)c1 | > 20

Row | SMILES | Potency [µM]
41 | O=c1c(CCc2ccccc2)nc2cncnc2n1Cc1ccccc1Cl | > 20
42 | CN(C)c1ncc2nc(-c3ccccc3)c(=O)n(CCC#N)c2n1 | > 20
43 | O=C(c1cccc(F)c1)N1CCC2(CCN(Cc3ccncc3)CC2)CC1 | > 20
44 | Cn1c(=O)c(-c2ccc(F)cc2)nc2cnc(OCc3ccccc3)nc21 | > 20
45 | CC(C)NC(=O)N1CCCC2(CCN(C(=O)c3cccn3C)CC2)C1 | > 20
46 | N#Cc1cccc(-c2nc(Nc3ccccc3)c3ccccc3n2)c1 | > 20
47 | N#CCCn1c(=O)c(-c2ccc(F)cc2)nc2cnc(N3CCNCC3)nc21 | > 20
48 | CCNc1ncc2nc(-c3ccccc3)c(=O)n(Cc3ccc(F)cc3)c2n1 | > 20
49 | Cc1cccc(CNc2ncncc2-c2ccccc2C(F)(F)F)c1 | > 20
50 | COc1ccc(NC(=O)N2CC3(CCN(C(=O)c4ccncc4)CC3)C2)cc1 | > 20
51 | CN(C)C(=O)c1ccc(-c2nc(Nc3ccc(F)cc3)c3ccccc3n2)cc1 | > 20
52 | Cc1noc(C)c1C(=O)N1CCC2(CCCN(Cc3nccs3)C2)CC1 | > 20
53 | O=c1c(-c2ccc(F)c(F)c2)nc2cncnc2n1Cc1ccccc1 | > 20
54 | CCNc1ncc2nc(-c3ccccc3)c(=O)n(-c3ccc(OC)cc3)c2n1 | > 20
55 | COCCNc1ncncc1-c1ccccc1OC | > 20
56 | COc1ccc(CNc2ncncc2-c2ccoc2)c(OC)c1 | > 20
57 | COCCNc1nc(-c2ccoc2)nc2ccccc12 | > 20
58 | Cc1cccc(CNc2cc(-c3ccccc3CN(C)C)ncn2)c1 | > 20
59 | Cc1cccc(CNc2cc(-c3cccc(NS(C)(=O)=O)c3)ncn2)c1 | > 20
60 | Cn1c(=O)c(-c2ccc(Cl)cc2)nc2cnc(Oc3ccccc3)nc21 | > 20
